Test results as given in PubChem BioAssay (Tox21).
Results filed as inconclusive are left out. Some compounds were tested as several samples or in several runs, with calls that do not always agree. The source made the active and inactive calls. Calls follow the shape of the full dose curve.

Experiments:
[1] = target: Acetylcholinesterase (Homo sapiens) (UniProt P22303); experiment: Acetylcholinesterase (AChE) small molecule antagonists: colormetric cell-based qHTS assay (AID 1347395); also: nearly all actives have a fitted effect of over 30% in size
Summary of the method: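 Cells (SH-SY5Y, 2,000 per well) are seeded and left overnight at 37 C. Compound is added for 30 min, then DTNB and acetylthiocholine for a further 90 min at 37 C before absorbance-based thiocholine detection.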

[2] = target: Acetylcholinesterase (Homo sapiens) (UniProt P22303); experiment: Acetylcholinesterase (AChE) small molecule antagonists: enzyme-based qHTS assay (AID 1347397); details: Potency: AChE enzyme activity inhibition; outcome: AChE enzyme activity inhibition; also: nearly all actives have a fitted effect of over 55% in size
Summary of the method: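 Compound or DMSO vehicle was pin-transferred onto recombinant human AChE (50 mU/mL as dispensed) and left 30 min at room temperature. Acetylthiocholine with DTNB then started the reaction, read colorimetrically 10 min later.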

[3] = target: Acetylcholinesterase (Homo sapiens) (UniProt P22303); experiment: Acetylcholinesterase (AChE) small molecule antagonists: fluorescence cell-based qHTS assay (AID 1347398); details: Potency: AChE activity; outcome: AChE activity; also: nearly all actives have a fitted effect of over 50% in size
Summary of the method: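 Using neuroblastoma SH-SY5Y cells as the enzyme source, test chemicals are preincubated 30 min at 37 C; AChE-driven acetylthiocholine cleavage is then quantified by thiocholine-dependent Thiolite Green fluorescence after 40 min at room temperature.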

[4] = target: Acetylcholinesterase (Homo sapiens) (UniProt P22303); experiment: Acetylcholinesterase (AChE) small molecule antagonists: enzyme-based qHTS assay with human liver microsomes (AID 1347399); details: Potency: qHTS inhibition; outcome: qHTS inhibition; also: nearly all actives have a fitted effect of over 60% in size
Summary of the method: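 Recombinant human AChE (50 mU/mL in the enzyme mix) and human liver microsomes (0.25 mg/mL final) were preincubated with compound and NADPH (0.25 mg/mL final) for 30 min at 37 C. Acetylthiocholine/DTNB was then added; thiocholine was read colorimetrically after 10 min at room temperature.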

Measured: Potency
Potency is read from the fitted curve at half-maximal effect.

Acetylcholinesterase (Homo sapiens), sequence (P22303 whole entry, looked up): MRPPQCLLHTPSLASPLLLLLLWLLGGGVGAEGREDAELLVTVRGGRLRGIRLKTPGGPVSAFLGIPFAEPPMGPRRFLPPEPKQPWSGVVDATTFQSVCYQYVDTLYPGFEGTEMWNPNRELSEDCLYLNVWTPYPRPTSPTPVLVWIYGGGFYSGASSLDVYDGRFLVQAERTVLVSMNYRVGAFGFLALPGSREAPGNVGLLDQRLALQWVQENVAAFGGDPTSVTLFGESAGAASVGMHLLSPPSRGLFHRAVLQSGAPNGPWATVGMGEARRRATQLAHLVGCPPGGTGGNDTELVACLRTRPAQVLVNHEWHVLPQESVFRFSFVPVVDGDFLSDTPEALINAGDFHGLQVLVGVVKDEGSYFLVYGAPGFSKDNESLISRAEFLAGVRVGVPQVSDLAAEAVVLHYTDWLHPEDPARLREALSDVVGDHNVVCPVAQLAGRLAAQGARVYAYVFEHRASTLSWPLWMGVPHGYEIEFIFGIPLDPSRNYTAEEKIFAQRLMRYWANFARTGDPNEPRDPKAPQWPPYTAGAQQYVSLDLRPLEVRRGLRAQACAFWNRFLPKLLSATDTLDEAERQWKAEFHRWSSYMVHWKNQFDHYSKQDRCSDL

CC(=O)N(O)CCCCCNC(=O)CCC(=O)N(O)CCCCCNC(=O)CCC(=O)N(O)CCCCCN
inactive: all assays above

CCN1CCC[C@H]1CNC(=O)c1c(O)c(Cl)cc(Cl)c1OC
inactive: all assays above

CC(C)C(=O)Nc1cccc(C(F)(F)F)c1
inactive: all assays above

O=C1OC2(c3ccccc31)c1cc(I)c(O)c(I)c1Oc1c2cc(I)c(O)c1I
40.4 µM (active) and inactive: [2]
36 µM (active) and inactive: [1]
inactive: [3] | [4]

CNCCC(Oc1ccccc1OC)c1ccccc1 (stereo not given)
inactive: all assays above

CCOC(=O)CCC(=O)OCC
inactive: all assays above

CC(C)C[C@H](NC(=O)[C@H](CCc1ccccc1)NC(=O)CN1CCOCC1)C(=O)N[C@@H](Cc1ccccc1)C(=O)N[C@@H](CC(C)C)C(=O)[C@@]1(C)CO1
inactive: all assays above

COC1=C(OC)C(=O)C(CCCCCCCCCCO)=C(C)C1=O
inactive: all assays above

O=C1CCCCC1
inactive: all assays above

O=C(c1ccccc1)c1ccc(O)cc1
inactive: all assays above

CCOC(=O)c1ccccc1C
inactive: all assays above

CCCCNc1c(C(=O)OCC)c(C)nc2c1cnn2CC
inactive: all assays above

ON=C1CCCCC1
inactive: all assays above

OCCCCCCCl
inactive: all assays above

CC1=C(C=O)C(C)(C)CC=C1
inactive: all assays above

CC1=CC(=O)/C(=C(/C)O)C(=O)O1
inactive: all assays above

CCOC(=O)CN1CCCC1=O
inactive: all assays above

O=C1OC(=O)c2ccc3c4c(ccc1c24)C(=O)OC3=O
inactive: all assays above

O=C1OCCO1
inactive: all assays above

CC[C@]12CCCN3CCc4c(n(c5ccccc45)[C@@](O)(C(=O)OC)C1)[C@@H]32
inactive: all assays above

CCc1cccc(O)c1
inactive: all assays above

CN(CCOc1ccc(CC2SC(=O)NC2=O)cc1)c1ccccn1 (stereo not given)
inactive: all assays above

CC(O)CN (stereo not given)
inactive: all assays above

NC(=O)c1ccc([N+](=O)[O-])cc1Cl
inactive: all assays above

C=C(C)C(=O)OCCOC1CC2CC1C1C=CCC21 (stereo not given)
inactive: all assays above

CC(C)=CC(=O)C=C(C)C
inactive: all assays above

O=C(COCCOCCOCC(=O)Nc1c(I)cc(I)c(C(=O)O)c1I)Nc1c(I)cc(I)c(C(=O)O)c1I
inactive: all assays above

O=c1oc(=O)c2cc3c(=O)oc(=O)c3cc12
inactive: all assays above

O=Cc1ccc(Cl)cc1
inactive: all assays above

CCCOCCOCCO
inactive: all assays above

C=C[Si](OCCOC)(OCCOC)OCCOC
inactive: all assays above

Nc1ccc(N=Nc2ccc(N)cc2)cc1
inactive: all assays above

OC1CCCCCCCCCCC1
inactive: all assays above

O=C(O)c1cc(Br)c(O)c(Br)c1
inactive: all assays above

O=C(OCc1ccccc1)c1ccc(O)cc1
inactive: all assays above

N#Cc1ccccc1C#N
inactive: all assays above

CCCCCC[C@@H](O)C/C=C\CCCCCCCC(=O)OCC(O)CO (stereo not given in full)
inactive: all assays above

Cc1ccc2ccccc2c1[N+](=O)[O-]
inactive: all assays above

O=C(Nc1ccccc1)Nc1ccccc1
inactive: all assays above

Cc1cccc2n[nH]nc12
inactive: all assays above

CCCCC(CC)COC(C)=O (stereo not given)
inactive: all assays above

O=C(/C=C/c1ccccc1)OCc1ccccc1
inactive: all assays above

C[Si](C)(C)N[Si](C)(C)C
19.8 µM (active) and inactive: [4]
1.98 µM (active) and inactive: [3]
inactive: [1]
3.96 µM (active) and inactive: [2]

O=C(O)c1ccc(O)cc1O
inactive: all assays above

O=C(O)CCCCCCCCCCC(=O)O
inactive: all assays above

CCn1ccnc1CC1COc2ccccc2O1 (stereo not given)
inactive: all assays above

C[C@@H]1[C@H](O)[C@@H](C)/C=C/C=C\C=C\C=C\C=C\C=C\C=C\[C@H](O[C@@H]2O[C@H](C)[C@@H](O)[C@H](N)[C@@H]2O)C[C@@H]2O[C@](O)(C[C@@H](O)C[C@@H](O)[C@H](O)CC[C@@H](O)C[C@@H](O)CC(=O)O[C@H]1C)C[C@H](O)[C@H]2C(=O)O (stereo in doubt)
inactive: all assays above

CCCCC[Si](OCC)(OCC)OCC
inactive: all assays above

COC(=O)C1CCC(C(=O)OC)CC1 (stereo not given)
inactive: all assays above

CCN1C(=O)c2ccccc2C1Nc1ccc(OCCN2CCCCC2)cc1 (stereo not given)
inactive: all assays above

Nc1ccc(-c2ccc(F)cc2)cc1
inactive: all assays above

C/C=C/c1ccc(OCC)c(O)c1
inactive: all assays above

COc1ccc(OC)c(NC(=O)CC(C)=O)c1
inactive: all assays above

CCOc1ccc(NC(C)=O)cc1
inactive: all assays above

C=CC(=O)Nc1cc2c(Nc3ccc(F)c(Cl)c3)ncnc2cc1OCCCN1CCOCC1
inactive: all assays above

CO[C@H]1C=CO[C@@]2(C)Oc3c(C)c(O)c4c(O)c(c(/C=N/N5CCN(C)CC5)c(O)c4c3C2=O)NC(=O)/C(C)=C\C=C[C@H](C)[C@H](O)[C@@H](C)[C@@H](O)[C@@H](C)[C@H](OC(C)=O)[C@@H]1C
inactive: all assays above

O=C1C(CCS(=O)c2ccccc2)C(=O)N(c2ccccc2)N1c1ccccc1 (stereo not given)
inactive: all assays above

CC1(C)O[C@@H]2C[C@H]3[C@@H]4CCC5=CC(=O)C=C[C@]5(C)[C@@]4(F)[C@@H](O)C[C@]3(C)[C@]2(C(=O)CO)O1
inactive: all assays above

CC(C)Nc1ccccc1
inactive: all assays above

CCCCOCCOCCOC(=O)CCCCC(=O)OCCOCCOCCCC
inactive: all assays above
